JMJD2A Tudor = inhibitors of human JMJD2A Tudor domain; Potency, µM (titrated, usually from 114 µM), inactives show top-dose activity change, negative = inhibition, actives largely listed as inhibitors; O75164; 4.4% of 390,000 active; AID 504339; AlphaScreen JMJD2A-Tudor / H3K4me3 peptide binding; also: % is scaled to controls: 0 for no effect and ±100 for the full control effect; nearly all actives have a fitted effect of over 50% in size
Target sequence (O75164 whole entry, looked up, the tested form may be a part): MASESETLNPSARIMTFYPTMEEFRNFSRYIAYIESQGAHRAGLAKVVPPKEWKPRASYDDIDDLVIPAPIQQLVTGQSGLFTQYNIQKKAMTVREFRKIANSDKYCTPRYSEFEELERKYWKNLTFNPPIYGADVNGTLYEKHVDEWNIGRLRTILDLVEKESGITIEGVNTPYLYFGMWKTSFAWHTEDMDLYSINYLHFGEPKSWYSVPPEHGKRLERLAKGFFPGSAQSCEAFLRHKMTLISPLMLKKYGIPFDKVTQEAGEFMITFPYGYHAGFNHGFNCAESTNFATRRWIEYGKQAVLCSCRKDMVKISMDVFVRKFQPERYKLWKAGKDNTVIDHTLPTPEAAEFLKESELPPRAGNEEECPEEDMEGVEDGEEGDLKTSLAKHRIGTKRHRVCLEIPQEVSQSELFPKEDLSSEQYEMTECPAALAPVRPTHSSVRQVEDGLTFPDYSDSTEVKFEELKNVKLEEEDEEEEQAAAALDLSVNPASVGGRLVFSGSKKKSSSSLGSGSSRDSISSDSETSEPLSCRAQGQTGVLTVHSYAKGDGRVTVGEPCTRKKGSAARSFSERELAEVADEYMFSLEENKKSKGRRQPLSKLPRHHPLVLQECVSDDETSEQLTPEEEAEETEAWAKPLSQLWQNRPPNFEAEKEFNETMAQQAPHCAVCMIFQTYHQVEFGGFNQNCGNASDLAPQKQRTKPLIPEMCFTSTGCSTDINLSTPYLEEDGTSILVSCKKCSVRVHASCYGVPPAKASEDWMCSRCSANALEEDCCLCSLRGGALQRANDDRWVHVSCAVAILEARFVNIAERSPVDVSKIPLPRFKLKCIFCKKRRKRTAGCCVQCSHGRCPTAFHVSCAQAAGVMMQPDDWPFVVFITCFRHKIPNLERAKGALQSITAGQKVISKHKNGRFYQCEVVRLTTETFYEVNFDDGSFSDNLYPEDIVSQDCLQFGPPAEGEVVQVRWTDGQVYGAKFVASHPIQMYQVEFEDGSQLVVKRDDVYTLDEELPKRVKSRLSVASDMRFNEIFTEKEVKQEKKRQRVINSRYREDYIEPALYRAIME
BAZ2B block = inhibitors of human BAZ2B bromodomain | Q9UIF8 | AlphaScreen BAZ2B-H3K14Ac peptide displacement | Potency, µM (highest dose often 114 µM), for inactives: top-dose activity change, negative = inhibition, usual class: inhibitors | 4.4% of 360,000 active; also: % is scaled to controls: 0 for no effect and ±100 for the full control effect; nearly all actives have a fitted effect of over 60% in size
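Complex of BAZ2B and biotin-H3K14Ac (50 nM apiece) forms over 30 min at RT, then faces library compounds up to 110 uM for another 30 min; AlphaScreen beads added, 20 min dark incubation, luminescence read.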
G9a block = inhibitors of human histone lysine methyltransferase G9a; 8.8% of 350,000 active; AID 504332; Potency, µM (series often up to 102 µM), for the others: at the top dose activity, negative = inhibition, actives largely listed as inhibitors; G9a H3K9 monomethylation, AlphaScreen, 2 h; Q96KQ7; also: % is scaled to controls: 0 for no effect and ±100 for the full control effect; nearly all actives have a fitted effect of over 75% in size
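AlphaScreen read-out: biotin-H3K9 peptide (500 nM) methylation by 20 nM enzyme with 20 uM SAM, 2 h at room temperature after 15 min compound preincubation; anti-monomethyl H3K9 antibody plus donor/acceptor beads, 10 min dark.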
PLK1 PBD block = inhibitors of human PLK1 polo-box domain binding; P53350; Plk1 PBD binding of FITC phosphopeptide, fluorescence polarization; Potency, µM, without a hit: max response, negative = inhibition, actives largely listed as inhibitors; 2.8% of 360,000 active; also: series mostly up to about 57 µM; % is scaled to controls: 0 for no effect and ±100 for the full control effect; nearly all actives have a fitted effect of over 65% in size
HP1b binding inh = HP1-beta chromodomain-methylated histone interaction inhibition | AlphaScreen HP1-beta / biotin-H3K9me3 peptide binding | Potency, µM (series often up to 114 µM), for the others: at the highest dose activity change, negative = inhibition, hits mostly inhibitors | 0.56% of 390,000 active | AID 540317; also: nearly all actives have a fitted effect of over 70% in size
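Compound inhibition of the preformed complex between 50 nM HP1-beta and 50 nM biotinylated H3K9me3 peptide was read by AlphaScreen. Buffer was PBS pH 7.4 with 0.01% Tween-20. Incubations ran 30 min at room temperature, with 10 ug/mL donor/acceptor beads.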
12-LOX inh = inhibitors of human 12S-lipoxygenase ALOX12; AID 1671190; P18054; 1.1% of 580,000 active; Potency, µM (highest dose often 108 µM), without a hit: at the top dose activity change, negative = inhibition, hits mostly inhibitors; purified 12hLO, xylenol orange hydroperoxide absorbance; also: % is scaled to controls: 0 for no effect and ±100 for the full control effect
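Hydroperoxide product was detected by ferrous iron/xylenol orange as the 573 to 405 nm absorbance ratio. Arachidonic acid at 40 uM (final) was turned over for 30 min at room temperature by 150 nM human 12hLO, pH 7.0 Hepes buffer, after 15 min compound preincubation.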
The depositor's hits bear a star; [ ] = remark or other dose. Only some compounds are listed: those with a hit (about 9% of all), similar ones and a draw of the others. Calls follow the shape of the dose curve; as a rule, active = well fitted curve in the direction sought with a large enough effect; inconclusive = small, poorly fitted or top-dose-only effect, or another doubt; inactive = no such curve, though single readings can be large; an effect the other way counts as inactive or inconclusive. Potency is read from the fitted curve at half-maximal effect.

How did CCCCNC(=O)OCCNC(=O)Oc1cccc(C)c1 do in these assays?
JMJD2A Tudor: 10%; BAZ2B block: -3%; G9a block: 11%; PLK1 PBD block: -4%; HP1b binding inh: 28%; 12-LOX inh: 0%

Results for O=S(=O)(/N=C(\c1ccccc1)N1CCOCC1)c1cccs1 ?
JMJD2A Tudor: -9%; BAZ2B block: 7%; G9a block: 9%[12.7 µM]; PLK1 PBD block: -1%; HP1b binding inh: 49%; 12-LOX inh: 0%

Results for CN(CCOc1ccccc1)CC(=O)Nc1ccc(Cl)c(S(=O)(=O)N(C)C)c1 ?
JMJD2A Tudor: 2.8µM*; G9a block: 8.9µM*; PLK1 PBD block: -4%; HP1b binding inh: -7%; 12-LOX inh: -18%

Results for N#Cc1nc(COc2ccccc2Cl)oc1NCc1ccc(F)cc1 ?
JMJD2A Tudor: inconclusive; BAZ2B block: inconclusive; G9a block: 45µM*; PLK1 PBD block: -10%; HP1b binding inh: 4%; 12-LOX inh: 12%

What do the screens show for `CN1C[C@@H]2CCCN3CCC[C@@H]([C@H]23)[C@H]1CCCC(=O)NCCCN1CCOCC1`?
12-LOX inh: 77%

What do the screens show for `COc1ccc(N2CCCn3c2nc2c3c(=O)n(CCCc3ccccc3)c(=O)n2C)cc1`?
BAZ2B block: inconclusive; G9a block: 10µM*; 12-LOX inh: 0%

What do the screens show for `COC(=O)COc1cccc(N)c1`?
12-LOX inh: 13µM*

How did CC1CCC2(CC1)OCC(C(=O)NCC1CC1)N2C(=O)c1ccc(F)cc1 (configuration not stated) do in these assays?
12-LOX inh: 9%

How did COc1cc(C(C)=O)ccc1OCc1ccccc1C#N do in these assays?
12-LOX inh: -21%

Results for NNc1nc2c(F)cc(F)cc2s1 ?
JMJD2A Tudor: 79µM*; BAZ2B block: 50µM*; G9a block: inconclusive; PLK1 PBD block: -2%; HP1b binding inh: -59%; 12-LOX inh: 40µM*

Results for Cc1ccc(/C=C/c2onc(C)c2S(=O)(=O)N2CCC(C(=O)N3CCN(C)CC3)CC2)cc1 ?
JMJD2A Tudor: inconclusive; BAZ2B block: -32%; G9a block: -20%; PLK1 PBD block: -9%; HP1b binding inh: 44%; 12-LOX inh: -14%

How did NC(=O)NC(Cc1ccccc1)c1ccccc1 (configuration not stated) do in these assays?
JMJD2A Tudor: -7%; BAZ2B block: 1%; G9a block: 23%[59 µM]; PLK1 PBD block: -4%; HP1b binding inh: 20%; 12-LOX inh: 9%

What do the screens show for `O=C(Nc1ccc(F)c(Cl)c1)c1cc(C2CCCN(C(=O)C3CC3)C2)on1` (configuration not stated)?
PLK1 PBD block: -13%; 12-LOX inh: -1%

How did CC(=O)Oc1ccc(N2C(=O)C3C4C=CC(O4)C3C2=O)cc1 (configuration not stated) do in these assays?
JMJD2A Tudor: inconclusive; BAZ2B block: -28%; G9a block: 3.5µM*; PLK1 PBD block: -12%; HP1b binding inh: inconclusive; 12-LOX inh: 24%

How did CCOC(=O)C1(C)NC(c2ccc(N(C)C)cc2)C2C(=O)N(c3ccc(OC)cc3)C(=O)C21 (configuration not stated) do in these assays?
JMJD2A Tudor: -20%; BAZ2B block: 4%; G9a block: -11%; PLK1 PBD block: -5%; HP1b binding inh: 13%; 12-LOX inh: -5%

How did CCCc1noc(-c2ccn3c(CNC(=O)c4ccc(F)c(Cl)c4)nnc3c2)n1 do in these assays?
12-LOX inh: 50µM*

What do the screens show for `O=[N+]([O-])c1cc(CSC2=NCCN2)ccc1O`?
JMJD2A Tudor: -11%[11.4 µM]; BAZ2B block: inconclusive; G9a block: 25µM*; PLK1 PBD block: inconclusive; HP1b binding inh: 2%; 12-LOX inh: -16%

Results for CCC(=O)Oc1ccc2c(c1)O/C(=C\c1ccco1)C2=O ?
JMJD2A Tudor: -30%; BAZ2B block: inconclusive; G9a block: 50µM*; PLK1 PBD block: inconclusive; HP1b binding inh: inconclusive; 12-LOX inh: 25µM*

How did CCC(=C(c1ccc(O)cc1)c1ccc(OCCN(C)C)cc1)c1ccccc1 do in these assays?
PLK1 PBD block: -4%; 12-LOX inh: -9%

Results for [O-][n+]1cccc2cccc(O)c21 ?
JMJD2A Tudor: -14%; PLK1 PBD block: -3%; HP1b binding inh: 5%[57 µM]; 12-LOX inh: -13%

How did O=C(Nc1nnc(-c2ccco2)o1)C1CCCCC1 do in these assays?
JMJD2A Tudor: 89µM*; BAZ2B block: inconclusive; G9a block: inconclusive; PLK1 PBD block: -4%; HP1b binding inh: 34%; 12-LOX inh: 14%[57.4 µM]

What do the screens show for `CC(=O)c1ccc(N2CCN(C(=O)C3CCCN(c4ncnc5c4nc4n5CCCCC4)C3)CC2)cc1` (configuration not stated)?
JMJD2A Tudor: -13%; BAZ2B block: inconclusive; PLK1 PBD block: -11%; HP1b binding inh: 27%; 12-LOX inh: 1%

How did COc1ccc(NC(=O)COC(=O)c2cc(=O)c3ccccc3o2)cc1OC do in these assays?
JMJD2A Tudor: -5%; BAZ2B block: 3%; G9a block: inconclusive; PLK1 PBD block: -1%; HP1b binding inh: 29%; 12-LOX inh: -15%

How did O=C(COC(=O)C1CCN(S(=O)(=O)c2c(Cl)cccc2Cl)CC1)NCc1ccco1 do in these assays?
JMJD2A Tudor: -21%; BAZ2B block: -9%; G9a block: 50µM*; PLK1 PBD block: -2%; HP1b binding inh: 1%; 12-LOX inh: 8%

What do the screens show for `O=C(CCCCCNc1nc(=S)[nH]c2ccccc12)N1CCN(c2ccccn2)CC1`?
BAZ2B block: -36%; G9a block: inconclusive; 12-LOX inh: 0%

Results for CC(C)(C)c1ccc(-c2csc(NC(=O)CN3C(=O)NC4(CCCCC4)C3=O)n2)cc1 ?
JMJD2A Tudor: -6%; BAZ2B block: -5%; G9a block: 39%[12.7 µM]; PLK1 PBD block: 3%; HP1b binding inh: 22%; 12-LOX inh: 0%

How did O=C(Nc1nccs1)C1CCN(S(=O)(=O)c2c(Cl)cccc2Cl)CC1 do in these assays?
JMJD2A Tudor: -22%; BAZ2B block: -3%; G9a block: -36%[12.7 µM]; PLK1 PBD block: -3%; HP1b binding inh: 12%; 12-LOX inh: 387%

High-throughput results as filed in PubChem.
